Hits are enriched below; roughly 27% of the tested compounds scored in any of these assays.
CYP2C9 activ: human CYP2C9 activators, primary screen, biochemical, luminescence | Cytochrome P450 2C9 (Homo sapiens), P11712 | recombinant CYP2C9, luciferin-H conversion; active compounds read high; factor 1 = untreated enzyme, 0 = blocked | activation factor at 5 µM | hit rate 1.4% among 96,000;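 active = activation factor of 2 or more for CYP2C9 at a 5 µM dose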;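 note: 0 = sulfaphenazole-blocked wells and 1 = vehicle-only wells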
CYP2C9 inh: blockers of cytochrome P450 2C9 activity – biochemical, luminescence, ADME assay, primary screen | P11712 | CYP2C9 Supersomes, luciferin-H conversion | hit rate 20% among 96,000 | AID 777, 2007 | inhibition, % at 5 µM;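 active = blocking of liver enzyme CYP2C9 beyond about 50% at 5 µM, limit read from the data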
CYP2C19 activ: human CYP2C19 activators, primary screen, biochemical, luminescence. Cytochrome P450 2C19 (Homo sapiens), P33261. recombinant CYP2C19, luciferin-H EGE luminescence; active compounds read high; 0 = fully inhibited enzyme, 1 = untreated enzyme. AID 1025, 2008. activation factor at 5 µM. 96,000 tested, under 10 active;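 active = activation factor of at least 2 at 5 µM in the primary screen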;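 note: 0 = wells with 2.5 mM tranylcypromine and 1 = vehicle-only wells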
EphB4 antag: EphB4-ephrin-B2 interaction antagonists, primary screen, biochemical, TNYL-RAW peptide probe, fluorescence polarization. inhibition, % at 7 µM. Ephrin type-B receptor 4 (Homo sapiens), P54760. EphB4 LBD / TNYL-RAW-Alexa532 peptide. AID 720, 2007. hit rate 0.15% among 97,000;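 active = inhibition above the screen-wide mean inhibition plus 3 SD, cut at about 15% in these data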;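 note: 0% = DMSO wells and 100% = excess unlabeled TNYL-RAW peptide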
Target sequence (P54760 whole entry, looked up, the tested form may be a part): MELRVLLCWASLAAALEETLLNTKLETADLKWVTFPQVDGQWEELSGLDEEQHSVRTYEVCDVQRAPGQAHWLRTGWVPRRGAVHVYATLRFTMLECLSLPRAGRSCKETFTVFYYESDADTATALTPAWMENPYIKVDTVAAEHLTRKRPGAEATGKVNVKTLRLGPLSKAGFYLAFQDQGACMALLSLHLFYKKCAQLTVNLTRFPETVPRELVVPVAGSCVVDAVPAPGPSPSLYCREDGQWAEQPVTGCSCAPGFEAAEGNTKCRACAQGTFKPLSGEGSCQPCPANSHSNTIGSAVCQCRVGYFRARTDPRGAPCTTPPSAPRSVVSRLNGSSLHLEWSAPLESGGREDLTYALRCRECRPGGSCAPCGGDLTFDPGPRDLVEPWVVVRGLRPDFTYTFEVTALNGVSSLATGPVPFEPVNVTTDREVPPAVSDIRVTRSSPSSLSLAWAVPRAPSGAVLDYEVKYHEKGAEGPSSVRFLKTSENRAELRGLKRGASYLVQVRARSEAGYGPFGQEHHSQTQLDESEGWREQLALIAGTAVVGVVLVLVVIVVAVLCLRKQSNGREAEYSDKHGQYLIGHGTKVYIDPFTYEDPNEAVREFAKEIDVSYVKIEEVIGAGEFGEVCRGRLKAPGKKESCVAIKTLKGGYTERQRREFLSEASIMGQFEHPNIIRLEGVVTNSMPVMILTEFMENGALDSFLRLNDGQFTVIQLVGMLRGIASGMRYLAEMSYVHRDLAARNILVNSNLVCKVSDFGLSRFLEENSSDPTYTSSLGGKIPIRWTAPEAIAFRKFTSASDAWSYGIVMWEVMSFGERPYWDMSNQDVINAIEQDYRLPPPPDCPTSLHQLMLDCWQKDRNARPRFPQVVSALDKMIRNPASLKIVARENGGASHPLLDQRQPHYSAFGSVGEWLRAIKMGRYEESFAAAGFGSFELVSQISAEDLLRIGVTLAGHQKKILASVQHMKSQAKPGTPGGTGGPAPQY
CYP2C19 inhib: blockers of cytochrome P450 2C19 activity – biochemical, luminescence, ADME assay, primary screen | P33261 | hit rate 21% among 96,000 | inhibition, % at 5 µM | AID 778, 2007 | CYP2C19 Supersomes, luciferin-H EGE luminescence, 30 min;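 active = CYP2C19 inhibition above a set limit at 5 µM in the primary screen, cut at about 50% in these data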;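 note: plate controls were negative control wells for no effect and 2.5 mM tranylcypromine positive control for full effect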
* hit, by the source's call; x = not tested or not shown.

SMILES | CYP2C9 activ | CYP2C9 inh | CYP2C19 activ | EphB4 antag | CYP2C19 inhib
O=C1CC(c2ccccc2)CN1S(=O)(=O)c1ccccc1 (stereo unspecified) | 2.5* | -152 | 0 | 12 | 99*
CC(C)N1C(=S)SC(C)(C)C1NO (stereo unspecified) | 1.1 | -7 | 0.9 | -2 | 14
COc1ccccc1N1CCN(C(=O)c2ccc(Cl)c(S(=O)(=O)NCc3ccco3)c2)CC1 | 0.2 | 77* | 0.3 | 2 | 70*
N#C/C(=C/c1ccc(F)cc1)c1nc(CCN2C(=O)c3ccccc3C2=O)cs1 | 0.8 | 18 | 0.8 | -15 | 15
COc1ccc(C(=O)Oc2c(CN3CCOCC3)cc(Cl)c3cccnc23)cc1 | 0.7 | 34 | 0.9 | 4 | 12
O=C1c2ccccc2C(Nc2ccc3c(c2)OCO3)N1Cc1ccco1 (stereo unspecified) | x | x | x | -3 | x
Cc1ccc(C2(C)NC(=O)N(Cc3c(C)noc3C)C2=O)cc1 (stereo unspecified) | 0.9 | 12 | 0.5 | -1 | 53*
Cc1ccc(N2CC(C(=O)Nc3nnc(C(C)C)s3)CC2=O)cc1 (stereo unspecified) | 0.4 | 58* | 1 | -6 | 2
Cc1cc(C(=O)OCC(=O)Nc2cc(S(=O)(=O)N3CCOCC3)ccc2Cl)c(C)o1 | 0.2 | 80* | 0.5 | -1 | 52*
C=CCn1c(N)cc(=O)nc1SCC(=O)Nc1ccc2ccccc2c1 | x | x | x | -5 | x
CCOc1ccc2nc(NC(=O)Cn3cnc4c3c(=O)n(C)c(=O)n4C)sc2c1 | 0.9 | 15 | 0.3 | x | 69*
O=C(CCc1ccccc1)NCCCN1CCOCC1 | 1 | 3 | 0.9 | -15 | 8
Cc1[nH]c(=O)[nH]c(=O)c1S(=O)(=O)N1CCCC(C(=O)N2CCC(Cc3ccccc3)CC2)C1 (stereo unspecified) | 1.1 | -7 | 0.5 | x | 53*
C=CCn1c(-c2ccccc2)n[nH]c1=S | x | x | x | -9 | x
N#Cc1cn(CCOc2ccccc2F)c2ccccc12 | 0 | 100* | 0 | -3 | 98*
COc1ccc(S(=O)(=O)CCC(=O)Nc2c(C)n(C)n(-c3ccccc3)c2=O)cc1 | 1 | -5 | 0.9 | x | 6
Fc1ccc(CNc2ncnc3c2cnn3-c2ccccc2)cc1 | 0.4 | 58* | 0.8 | -8 | 19
Cc1ccc(S(=O)(=O)NC(CC(=O)O)c2ccco2)cc1 (stereo unspecified) | 1.1 | -6 | 0.7 | 6 | 29
COCCCNc1oc(-c2ccccc2OC)nc1C#N | 1 | 2 | 0.9 | -3 | 13
Clc1ccc2c(N3CCCC3)ccnc2c1 | 1.1 | -6 | 0.9 | -2 | 8
CCOC(=O)N1CCN(C(=O)c2cc(C)c3c(C)nn(-c4ccccc4)c3n2)CC1 | 0.8 | 15 | 0.8 | 1 | 22
CC1(C)CC(=O)N(CC(=O)NCc2ccccc2)c2ccccc2S1(=O)=O | 0.6 | 39 | 0.3 | 0 | 69*
C=CCN1C(=O)/C(=C2/Sc3ccccc3N2CCCS(=O)(=O)O)SC1=S | 0.4 | 60* | 0.9 | 0 | 14
Fc1cccc(Cl)c1CSc1nnc(CN2CCOCC2)n1-c1ccccc1 | 0.9 | 11 | 0.7 | 9 | 25
CC(NC(=O)CN1C(=O)NC(Cc2ccccc2)(Cc2ccccc2)C1=O)C12CC3CC(CC(C3)C1)C2 (stereo unspecified) | 0.9 | 8 | 0.8 | 1 | 21
SMILES | CYP2C9 activ | CYP2C9 inh | CYP2C19 activ | EphB4 antag | CYP2C19 inhib
O=C(Nc1ccc(O)c(C(=O)O)c1)c1ccc2c(c1)C(=O)N(CC1CCCO1)C2=O (stereo unspecified) | 0.3 | 66* | 1 | x | 2
COc1ccc(NS(=O)(=O)c2ccc3oc4ccccc4c3c2)cn1 | 0 | 99* | 0 | -2 | 96*
CC1CCCCN1C(=O)Cn1cc(C#N)c2ccccc21 (stereo unspecified) | x | x | x | -1 | x
CCOc1cc(/C=N/Nc2nc(N3CCCC3)nc(N3CCCC3)n2)ccc1O | x | x | x | -3 | x
CC(C)N(Cc1nc(-c2ccccc2)no1)C(=O)CN1C(=O)c2ccccc2C1=O | x | x | x | 0 | x
O=C(O)CSc1c2c(nc3cc(C(=O)N4CCOCC4)ccc13)CCCC2 | 1 | -2 | 1 | -4 | 0
Cc1nnc(SCC(=O)Nc2sccc2C(N)=O)n1Cc1ccccc1 | 2.3* | -128 | 0.2 | -7 | 76*
Fc1ccc(NCc2nnc(SCc3nnc(-c4ccccc4)o3)n2Cc2ccccc2)cc1 | 0.3 | 68* | 0.2 | -7 | 79*
CCc1nnc(SCC(=O)Nc2ccccc2)nc1CC | 0.7 | 29 | 0.6 | -4 | 40
CCOC(=O)C1=C(C)N=C(/N=C/N(C)C)SC1c1ccccc1 (stereo unspecified) | 0.5 | 48 | 0.3 | x | 71*
c1ccc2nc(-c3nc4ccccc4o3)ccc2c1 | 0.6 | 43 | 0.3 | x | 71*
CCOC(=O)c1c(N)sc(C(=O)N2CCCCC2)c1C | x | x | x | 6 | x
CC(C)OCC(O)CS(=O)(=O)Cc1ccccc1 (stereo unspecified) | 1 | 4 | 0.7 | -1 | 29
CC(C)(C)c1ccc(C(=O)NCCC(=O)N2CCN(c3ncccn3)CC2)cc1 | 0.8 | 17 | 1.1 | -1 | -14
Cc1ccc2sc(NC(=O)CSc3nc(C)cc(C)c3C#N)nc2c1 | 0.3 | 68* | 0.3 | -2 | 68*
CCOC(=O)N1CCN(C(=O)Cn2nc(C)c3sc4ccccc4c3c2=O)CC1 | 1.3 | -30 | 1.1 | -11 | -6
O=C(CCS(=O)(=O)Cc1ccccc1)Nc1nc2c(s1)CCCC2 | 0.8 | 20 | 0.8 | -11 | 15
CCOC(=O)N1CCC(NC(=O)c2cc(-c3ccc(F)cc3)[nH]c2C)CC1 | 0.7 | 35 | 0.6 | -1 | 39
CN(CC(=O)N1CC=C(c2ccccc2)CC1)S(=O)(=O)c1cnc[nH]1 | 0 | 99* | 0 | 7 | 95*
CCOC(=O)c1ccc(CNC(=O)CSc2nc(NC(=O)c3ccccc3)c3c(C)c(C)oc3n2)cc1 | 0.6 | 40 | 0.8 | -1 | 24
Cc1ccccc1Nc1c(N)c(=O)oc2ccccc12 | 0.4 | 65* | 0 | 0 | 96*
CCCCN(CCCC)S(=O)(=O)c1ccc(OC)c2ncccc12 | 0.3 | 66* | 0.9 | x | 14
OCCN(Cc1ccccc1)Cc1cccc(F)c1 | 0.8 | 16 | 0.3 | 5 | 70*
